Laboratory results from article PMC8159961, “Exploring protein hotspots by optimized fragment pharmacophores” (Nature Communications, 2021).
Values without a mark were called inactive. How the calls were made is not given here.

target: 5-HT1A receptor (human, UniProt P08908); assay: primary screen, binary call; higher = more effect of the substance; set-up: hit call from the mean of at least two separate experiments; details: 10 µM
Description: GPCR radioligand binding assays were performed in HEK293 cells with stable expression of human 5-HT1A, 5-HT6, and 5-HT7b receptors (prepared with the use of Lipofectamine 2000). Non-specific binding was defined with 10 µM of 5-HT in 5-HT1AR and 5-HT7R binding experiments, whereas 10 µM of mianserin was used in 5-HT6R assays, respectively. Each compound was tested at 10 µM concentration. Results were expressed as means of at least two separate experiments.

5-HT1A receptor, sequence (P08908 whole entry, looked up): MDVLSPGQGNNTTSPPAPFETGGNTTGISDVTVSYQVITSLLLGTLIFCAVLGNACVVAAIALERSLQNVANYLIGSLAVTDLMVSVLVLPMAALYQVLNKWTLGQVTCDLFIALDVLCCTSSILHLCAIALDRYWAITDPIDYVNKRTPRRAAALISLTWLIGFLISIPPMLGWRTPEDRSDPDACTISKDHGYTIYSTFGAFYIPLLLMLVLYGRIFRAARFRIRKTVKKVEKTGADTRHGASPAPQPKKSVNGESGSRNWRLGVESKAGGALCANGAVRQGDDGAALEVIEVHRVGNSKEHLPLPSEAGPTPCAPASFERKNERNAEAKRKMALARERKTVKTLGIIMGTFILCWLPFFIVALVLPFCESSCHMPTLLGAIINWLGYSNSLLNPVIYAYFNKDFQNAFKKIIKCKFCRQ

Compound	5-HT1
Cc1cc(N)no1	0
O=C1CNCCN1c1ccccc1	0
Clc1ccc2nnnn2n1	0
CCn1cnc2ccccc21	0
c1ccc2sc(N3CCNCC3)nc2c1	1 (active)
CN(C)c1cc(CN)ccn1	0
Oc1ccc(-n2cncn2)cc1	0
NC(=O)N1CCC(C(=O)O)CC1	0
O=C(CN1CCNCC1)c1ccccc1	0
CCN(CC)c1cccc(C)c1	0
Fc1ccc(CC2CCCNC2)cc1 (centres unmarked)	0
